# Results reported in paper PMC7862700, “An all-to-all approach to the identification of sequence-specific readers for epigenetic DNA modifications on cytosine”.
# Columns and labels:
# Experiment in all cases: DAPPL (digital affinity profiling via proximity ligation, sequencing); 10 mM Tris-HCl pH 7.5, 50 mM NaCl, 1 mM DTT, 4% glycerol, room temperature, 30 min; GST-TFs on glutathione beads, 16-mer random dsDNA library, 0.1% formaldehyde crosslink after washing; high values mean tight binding
# FEV = biological target: T1, FEV (Homo sapiens, UniProt Q99581 1-238); conditions: protein: recombinant; tags: N-terminal GST; dsDNA, one strand shown
# T1 sequence: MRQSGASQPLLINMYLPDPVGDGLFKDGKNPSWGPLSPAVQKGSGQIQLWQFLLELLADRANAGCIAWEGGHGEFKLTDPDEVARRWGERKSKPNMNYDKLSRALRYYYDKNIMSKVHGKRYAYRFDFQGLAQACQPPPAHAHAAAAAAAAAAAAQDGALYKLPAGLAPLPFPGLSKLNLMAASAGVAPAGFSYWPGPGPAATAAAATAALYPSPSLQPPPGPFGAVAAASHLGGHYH
# Method in brief: (§1)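 Pools of DNA-barcoded human transcription factors, expressed in yeast as GST fusions on glutathione beads and combined with a tag-only sample, were incubated with 200 nmole of a 16-mer random double-stranded DNA library. Incubation took 30 min at room temperature in Tris/NaCl/DTT/glycerol buffer and was followed by washing, 0.1% formaldehyde crosslinking, proximity ligation (BsaI/T4 ligase, 1 h, 37 °C), PCR amplification and sequencing on an Illumina NextSeq500. Binding signal is the ratio of a hexamer's read frequency for a factor to its frequency for the tag-only sample.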
# ETV5 = ETV5 (Homo sapiens, UniProt P41161 1-510); conditions: protein: recombinant; tags: N-terminal GST; dsDNA, one strand shown
# ETV5, sequence (P41161 whole entry): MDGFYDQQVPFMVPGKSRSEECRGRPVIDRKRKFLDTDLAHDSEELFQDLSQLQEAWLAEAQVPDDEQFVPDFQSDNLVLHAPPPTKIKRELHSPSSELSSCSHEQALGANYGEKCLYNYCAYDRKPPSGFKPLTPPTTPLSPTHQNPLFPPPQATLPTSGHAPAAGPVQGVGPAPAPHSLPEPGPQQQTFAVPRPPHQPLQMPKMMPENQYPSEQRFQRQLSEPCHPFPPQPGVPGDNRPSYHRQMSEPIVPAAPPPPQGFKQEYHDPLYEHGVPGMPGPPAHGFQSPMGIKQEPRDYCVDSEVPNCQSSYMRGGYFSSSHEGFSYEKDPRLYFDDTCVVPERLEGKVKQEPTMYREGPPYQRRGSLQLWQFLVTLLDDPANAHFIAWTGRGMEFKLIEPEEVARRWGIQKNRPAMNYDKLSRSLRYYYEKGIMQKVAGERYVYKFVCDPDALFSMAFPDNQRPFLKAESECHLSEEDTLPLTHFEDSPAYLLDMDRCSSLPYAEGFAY
# Method in brief: as §1
# HSF1 = HSF1 (Homo sapiens, UniProt Q00613 1-529); conditions: protein: recombinant; tags: N-terminal GST; chain copies: 3; dsDNA, one strand shown
# HSF1, sequence (Q00613 whole entry): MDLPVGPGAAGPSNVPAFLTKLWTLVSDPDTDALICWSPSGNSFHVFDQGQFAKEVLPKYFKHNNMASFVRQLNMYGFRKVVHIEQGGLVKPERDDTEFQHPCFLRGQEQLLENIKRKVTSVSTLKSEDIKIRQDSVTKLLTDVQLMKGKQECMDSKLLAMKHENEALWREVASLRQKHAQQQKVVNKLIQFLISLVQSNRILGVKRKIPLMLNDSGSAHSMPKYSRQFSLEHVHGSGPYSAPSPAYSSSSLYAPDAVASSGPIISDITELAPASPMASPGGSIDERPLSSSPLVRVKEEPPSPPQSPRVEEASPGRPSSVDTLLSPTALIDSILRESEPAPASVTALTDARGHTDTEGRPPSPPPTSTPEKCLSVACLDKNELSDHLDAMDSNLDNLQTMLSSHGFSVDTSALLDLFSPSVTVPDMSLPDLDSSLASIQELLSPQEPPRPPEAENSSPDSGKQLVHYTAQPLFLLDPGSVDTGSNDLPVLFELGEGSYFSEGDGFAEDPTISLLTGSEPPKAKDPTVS
# Method in brief: as §1
# SPIC = biological target: T2, SPIC (Homo sapiens, UniProt Q8N5J4 1-248); conditions: protein: recombinant; tags: N-terminal GST; dsDNA, one strand shown
# T2 sequence: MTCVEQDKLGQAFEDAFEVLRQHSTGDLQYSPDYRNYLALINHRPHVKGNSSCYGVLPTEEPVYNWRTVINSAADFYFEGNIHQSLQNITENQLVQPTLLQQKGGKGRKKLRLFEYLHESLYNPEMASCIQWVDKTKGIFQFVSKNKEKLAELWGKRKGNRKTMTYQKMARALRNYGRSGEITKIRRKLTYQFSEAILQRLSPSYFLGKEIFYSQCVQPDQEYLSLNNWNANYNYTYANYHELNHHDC
# Method in brief: as §1
# ELF4 = ELF4 (Homo sapiens, UniProt Q99607 1-663); conditions: protein: recombinant; tags: N-terminal GST; dsDNA, one strand shown
# ELF4, sequence (Q99607 whole entry): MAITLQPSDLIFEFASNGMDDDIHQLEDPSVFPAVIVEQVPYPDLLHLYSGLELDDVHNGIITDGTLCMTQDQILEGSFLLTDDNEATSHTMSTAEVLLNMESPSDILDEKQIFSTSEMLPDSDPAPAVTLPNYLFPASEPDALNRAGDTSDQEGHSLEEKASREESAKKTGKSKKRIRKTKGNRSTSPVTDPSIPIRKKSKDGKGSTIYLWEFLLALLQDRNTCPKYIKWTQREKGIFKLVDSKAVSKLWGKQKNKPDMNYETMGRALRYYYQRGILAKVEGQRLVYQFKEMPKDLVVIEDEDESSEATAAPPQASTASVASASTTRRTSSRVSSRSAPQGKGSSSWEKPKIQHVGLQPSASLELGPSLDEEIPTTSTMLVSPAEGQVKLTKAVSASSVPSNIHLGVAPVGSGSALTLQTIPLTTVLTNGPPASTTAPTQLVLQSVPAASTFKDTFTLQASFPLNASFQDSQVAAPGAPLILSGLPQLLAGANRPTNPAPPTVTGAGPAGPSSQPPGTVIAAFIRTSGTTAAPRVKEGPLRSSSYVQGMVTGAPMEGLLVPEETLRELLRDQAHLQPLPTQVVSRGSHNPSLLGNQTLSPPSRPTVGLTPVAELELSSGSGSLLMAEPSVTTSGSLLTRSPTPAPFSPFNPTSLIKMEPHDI
# Method in brief: as §1
# ELK4 = biological target: T3, ELK4 (Homo sapiens, UniProt P28324-2 1-405); conditions: protein: recombinant; tags: N-terminal GST; dsDNA, one strand shown
# T3 sequence: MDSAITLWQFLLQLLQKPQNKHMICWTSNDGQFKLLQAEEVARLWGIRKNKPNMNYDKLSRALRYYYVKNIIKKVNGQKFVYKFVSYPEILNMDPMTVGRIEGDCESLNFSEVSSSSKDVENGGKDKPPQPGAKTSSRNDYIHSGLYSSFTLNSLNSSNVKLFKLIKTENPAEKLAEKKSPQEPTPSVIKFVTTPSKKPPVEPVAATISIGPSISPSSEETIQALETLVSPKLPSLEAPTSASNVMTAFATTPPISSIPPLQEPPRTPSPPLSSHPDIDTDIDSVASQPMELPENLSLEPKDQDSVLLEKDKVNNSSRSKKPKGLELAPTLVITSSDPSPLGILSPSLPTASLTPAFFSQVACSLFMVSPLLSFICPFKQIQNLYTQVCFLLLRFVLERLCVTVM
# Method in brief: as §1
# ETV2 = biological target: T4, ETV2 (Homo sapiens, UniProt O00321 1-342); conditions: protein: recombinant; tags: N-terminal GST; dsDNA, one strand shown
# T4 sequence: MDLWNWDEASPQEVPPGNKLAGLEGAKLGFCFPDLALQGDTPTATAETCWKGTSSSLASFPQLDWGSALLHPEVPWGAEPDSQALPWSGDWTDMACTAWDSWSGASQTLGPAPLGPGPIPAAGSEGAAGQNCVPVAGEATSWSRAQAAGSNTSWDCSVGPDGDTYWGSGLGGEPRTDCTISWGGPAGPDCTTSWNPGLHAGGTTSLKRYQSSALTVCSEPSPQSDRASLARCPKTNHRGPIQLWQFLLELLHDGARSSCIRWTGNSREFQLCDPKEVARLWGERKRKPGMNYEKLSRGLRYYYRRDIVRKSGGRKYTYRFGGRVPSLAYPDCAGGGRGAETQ
# Method in brief: as §1
# ELF3 = biological target: T5, ELF3 (Homo sapiens, UniProt P78545 1-371); conditions: protein: recombinant; tags: N-terminal GST; dsDNA, one strand shown
# T5 sequence: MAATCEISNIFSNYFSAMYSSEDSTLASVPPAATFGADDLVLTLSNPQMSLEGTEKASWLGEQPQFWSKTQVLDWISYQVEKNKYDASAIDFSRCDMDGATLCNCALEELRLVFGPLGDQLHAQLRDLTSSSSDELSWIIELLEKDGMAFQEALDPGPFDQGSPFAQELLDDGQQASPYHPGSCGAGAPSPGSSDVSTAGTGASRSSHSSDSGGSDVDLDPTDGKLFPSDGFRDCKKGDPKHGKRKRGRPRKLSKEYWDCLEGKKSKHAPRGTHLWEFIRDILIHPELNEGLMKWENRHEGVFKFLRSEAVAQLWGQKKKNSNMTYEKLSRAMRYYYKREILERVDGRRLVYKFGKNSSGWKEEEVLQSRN
# Method in brief: as §1
# CRX = CRX (Homo sapiens, UniProt O43186 1-299); conditions: protein: recombinant; tags: N-terminal GST; dsDNA, one strand shown
# CRX, sequence (O43186 whole entry): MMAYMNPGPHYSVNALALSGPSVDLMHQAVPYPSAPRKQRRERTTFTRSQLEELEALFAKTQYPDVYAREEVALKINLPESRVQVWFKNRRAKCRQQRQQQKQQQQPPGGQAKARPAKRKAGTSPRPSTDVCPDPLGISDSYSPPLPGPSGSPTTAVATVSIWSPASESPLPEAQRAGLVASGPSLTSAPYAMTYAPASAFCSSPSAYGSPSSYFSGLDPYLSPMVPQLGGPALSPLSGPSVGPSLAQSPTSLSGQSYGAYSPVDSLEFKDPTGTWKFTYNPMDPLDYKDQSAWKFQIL
# Method in brief: as §1
# ETV1 = ETV1 (Homo sapiens, UniProt P50549 1-477); conditions: protein: recombinant; tags: N-terminal GST; dsDNA, one strand shown
# ETV1, sequence (P50549 whole entry): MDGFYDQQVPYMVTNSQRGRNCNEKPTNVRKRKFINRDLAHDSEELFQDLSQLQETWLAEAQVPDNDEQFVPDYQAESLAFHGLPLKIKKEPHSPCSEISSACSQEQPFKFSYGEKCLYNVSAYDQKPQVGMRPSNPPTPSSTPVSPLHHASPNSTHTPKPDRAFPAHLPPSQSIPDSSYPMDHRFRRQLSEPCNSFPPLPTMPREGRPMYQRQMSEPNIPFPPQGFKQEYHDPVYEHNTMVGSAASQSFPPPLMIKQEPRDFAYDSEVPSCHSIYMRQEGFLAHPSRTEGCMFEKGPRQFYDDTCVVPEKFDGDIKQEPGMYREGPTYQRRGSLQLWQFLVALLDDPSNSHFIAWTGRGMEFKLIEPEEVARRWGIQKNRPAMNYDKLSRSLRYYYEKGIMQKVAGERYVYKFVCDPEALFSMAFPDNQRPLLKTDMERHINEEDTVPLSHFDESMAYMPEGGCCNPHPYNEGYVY
# Method in brief: as §1
# ERF = biological target: T6, ERF (Homo sapiens, UniProt P50548 1-548); conditions: protein: recombinant; tags: N-terminal GST; dsDNA, one strand shown
# T6 sequence: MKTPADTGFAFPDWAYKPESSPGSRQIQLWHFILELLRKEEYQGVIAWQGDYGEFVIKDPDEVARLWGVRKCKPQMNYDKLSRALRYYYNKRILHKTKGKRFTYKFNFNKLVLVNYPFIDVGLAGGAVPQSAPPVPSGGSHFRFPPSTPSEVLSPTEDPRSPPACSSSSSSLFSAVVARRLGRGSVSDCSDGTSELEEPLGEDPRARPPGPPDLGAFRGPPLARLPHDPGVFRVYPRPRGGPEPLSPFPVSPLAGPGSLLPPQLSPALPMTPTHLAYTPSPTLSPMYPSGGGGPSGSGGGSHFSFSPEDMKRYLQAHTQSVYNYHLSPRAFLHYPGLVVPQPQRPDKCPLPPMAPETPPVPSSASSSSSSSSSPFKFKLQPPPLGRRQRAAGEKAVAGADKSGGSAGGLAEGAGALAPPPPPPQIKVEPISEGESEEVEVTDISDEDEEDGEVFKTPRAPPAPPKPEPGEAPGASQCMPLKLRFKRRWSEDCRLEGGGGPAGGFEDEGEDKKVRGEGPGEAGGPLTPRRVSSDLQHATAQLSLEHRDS
# Method in brief: as §1
# ETV3L = biological target: T7, ETV3L (Homo sapiens, UniProt Q6ZN32 1-361); conditions: protein: recombinant; tags: N-terminal GST; dsDNA, one strand shown
# T7 sequence: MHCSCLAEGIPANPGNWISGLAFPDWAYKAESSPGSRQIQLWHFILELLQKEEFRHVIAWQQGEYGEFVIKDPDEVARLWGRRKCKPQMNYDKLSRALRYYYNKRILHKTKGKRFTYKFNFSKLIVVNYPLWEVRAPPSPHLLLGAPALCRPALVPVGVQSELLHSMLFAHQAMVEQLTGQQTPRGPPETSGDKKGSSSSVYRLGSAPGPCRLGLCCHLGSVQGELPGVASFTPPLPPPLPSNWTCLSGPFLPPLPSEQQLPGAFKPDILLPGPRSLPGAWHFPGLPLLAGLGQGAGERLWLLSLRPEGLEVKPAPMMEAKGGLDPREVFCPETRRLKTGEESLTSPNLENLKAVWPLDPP
# Method in brief: as §1
# ETS2 = biological target: T8, ETS2 (Homo sapiens, UniProt P15036 1-469); conditions: protein: recombinant; tags: N-terminal GST; dsDNA, one strand shown
# T8 sequence: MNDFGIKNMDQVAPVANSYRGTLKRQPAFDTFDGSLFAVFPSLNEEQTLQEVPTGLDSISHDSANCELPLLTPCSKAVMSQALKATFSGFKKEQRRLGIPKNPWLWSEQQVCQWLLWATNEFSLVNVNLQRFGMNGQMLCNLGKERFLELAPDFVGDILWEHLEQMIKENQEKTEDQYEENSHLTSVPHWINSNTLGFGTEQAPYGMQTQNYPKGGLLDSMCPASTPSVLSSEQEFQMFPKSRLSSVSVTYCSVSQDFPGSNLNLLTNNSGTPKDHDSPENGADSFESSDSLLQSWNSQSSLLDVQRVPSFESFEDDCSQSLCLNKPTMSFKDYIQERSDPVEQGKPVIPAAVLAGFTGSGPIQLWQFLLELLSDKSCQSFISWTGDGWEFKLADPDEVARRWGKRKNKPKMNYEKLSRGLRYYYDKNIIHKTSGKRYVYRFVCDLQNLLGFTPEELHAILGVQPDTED
# Method in brief: as §1
# SPDEF = biological target: T9, SPDEF (Homo sapiens, UniProt O95238 1-335); conditions: protein: recombinant; tags: N-terminal GST; dsDNA, one strand shown
# T9 sequence: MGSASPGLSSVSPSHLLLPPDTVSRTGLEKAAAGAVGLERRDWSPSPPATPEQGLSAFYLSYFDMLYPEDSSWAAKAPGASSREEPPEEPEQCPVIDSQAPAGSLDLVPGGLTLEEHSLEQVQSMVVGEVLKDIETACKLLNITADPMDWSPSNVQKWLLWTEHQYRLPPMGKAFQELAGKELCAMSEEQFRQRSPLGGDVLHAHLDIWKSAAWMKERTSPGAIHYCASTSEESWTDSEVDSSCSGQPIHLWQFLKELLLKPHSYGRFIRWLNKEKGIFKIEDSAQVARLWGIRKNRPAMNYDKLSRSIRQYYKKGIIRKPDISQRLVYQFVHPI
# Method in brief: as §1
# ETV7 = biological target: T10, ETV7 (Homo sapiens, UniProt Q9Y603 1-341); conditions: protein: recombinant; tags: N-terminal GST; dsDNA, one strand shown
# T10 sequence: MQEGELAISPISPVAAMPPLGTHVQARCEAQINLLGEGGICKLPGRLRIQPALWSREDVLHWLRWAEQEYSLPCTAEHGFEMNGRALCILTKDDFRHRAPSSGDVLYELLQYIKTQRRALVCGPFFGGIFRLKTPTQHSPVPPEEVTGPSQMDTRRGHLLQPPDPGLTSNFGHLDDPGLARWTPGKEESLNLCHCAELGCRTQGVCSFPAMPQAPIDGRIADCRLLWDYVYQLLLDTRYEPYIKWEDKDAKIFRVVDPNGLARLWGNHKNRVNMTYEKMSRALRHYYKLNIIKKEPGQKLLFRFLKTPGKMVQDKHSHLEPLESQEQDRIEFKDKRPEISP
# Method in brief: as §1
# ELF5 = biological target: T11, ELF5 (Homo sapiens, UniProt Q9UKW6-2 1-255); conditions: protein: recombinant; tags: N-terminal GST; dsDNA, one strand shown
# T11 sequence: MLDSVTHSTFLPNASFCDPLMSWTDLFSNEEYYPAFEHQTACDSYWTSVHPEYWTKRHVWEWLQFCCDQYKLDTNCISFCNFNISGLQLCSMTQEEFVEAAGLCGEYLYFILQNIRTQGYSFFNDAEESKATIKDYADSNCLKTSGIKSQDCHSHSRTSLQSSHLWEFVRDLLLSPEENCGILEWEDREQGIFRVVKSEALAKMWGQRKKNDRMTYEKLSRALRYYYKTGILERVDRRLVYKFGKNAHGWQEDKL
# Method in brief: as §1
# ETV3 = biological target: T12, ETV3 (Homo sapiens, UniProt P41162-2 1-143); conditions: protein: recombinant; tags: N-terminal GST; dsDNA, one strand shown
# T12 sequence: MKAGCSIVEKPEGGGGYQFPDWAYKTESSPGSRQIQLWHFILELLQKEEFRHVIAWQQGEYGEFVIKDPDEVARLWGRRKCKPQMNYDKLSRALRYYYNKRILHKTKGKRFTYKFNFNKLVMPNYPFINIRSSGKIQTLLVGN
# Method in brief: as §1
# ETV6 = ETV6 (Homo sapiens, UniProt P41212 1-452); conditions: protein: recombinant; tags: N-terminal GST; dsDNA, one strand shown
# ETV6, sequence (P41212 whole entry): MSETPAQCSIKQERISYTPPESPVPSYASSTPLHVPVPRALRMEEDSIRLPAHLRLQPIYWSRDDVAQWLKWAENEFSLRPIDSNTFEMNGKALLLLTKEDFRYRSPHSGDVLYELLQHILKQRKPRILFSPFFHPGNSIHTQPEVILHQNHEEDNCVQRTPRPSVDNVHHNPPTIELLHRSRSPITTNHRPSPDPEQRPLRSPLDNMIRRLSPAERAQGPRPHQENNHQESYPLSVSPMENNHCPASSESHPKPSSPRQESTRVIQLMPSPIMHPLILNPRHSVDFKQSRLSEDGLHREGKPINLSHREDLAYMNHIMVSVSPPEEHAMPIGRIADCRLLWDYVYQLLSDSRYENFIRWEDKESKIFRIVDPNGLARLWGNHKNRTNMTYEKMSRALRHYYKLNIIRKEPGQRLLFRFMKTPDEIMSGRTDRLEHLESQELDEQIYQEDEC
# Method in brief: as §1
sequence,measurement,setting,value
CCTAAT,binding signal,FEV,"1.32 fold enrichment (6-mer frequency, TF over GST control)"
same,binding signal,ETV5,"1.31 fold enrichment (6-mer frequency, TF over GST control)"
same,binding signal,HSF1,"1.75 fold enrichment (6-mer frequency, TF over GST control)"
same,binding signal,SPIC,"1.33 fold enrichment (6-mer frequency, TF over GST control)"
same,binding signal,ELF4,"1.26 fold enrichment (6-mer frequency, TF over GST control)"
same,binding signal,ELK4,"1.24 fold enrichment (6-mer frequency, TF over GST control)"
same,binding signal,ETV2,"1.44 fold enrichment (6-mer frequency, TF over GST control)"
same,binding signal,ELF3,"1.52 fold enrichment (6-mer frequency, TF over GST control)"
same,binding signal,CRX,"2.61 fold enrichment (6-mer frequency, TF over GST control)"
same,binding signal,ETV1,"1.38 fold enrichment (6-mer frequency, TF over GST control)"
same,binding signal,ERF,"1.24 fold enrichment (6-mer frequency, TF over GST control)"
same,binding signal,ETV3L,"1.33 fold enrichment (6-mer frequency, TF over GST control)"
same,binding signal,ETS2,"1.33 fold enrichment (6-mer frequency, TF over GST control)"
same,binding signal,SPDEF,"1.36 fold enrichment (6-mer frequency, TF over GST control)"
same,binding signal,ETV7,"1.31 fold enrichment (6-mer frequency, TF over GST control)"
same,binding signal,ELF5,"1.25 fold enrichment (6-mer frequency, TF over GST control)"
same,binding signal,ETV3,"1.22 fold enrichment (6-mer frequency, TF over GST control)"
same,binding signal,ETV6,"1.31 fold enrichment (6-mer frequency, TF over GST control)"
